Screen size: about 330,000 compounds; about 2,800 (0.85%) were called active. This is one part of a sample in which actives are shown more often than they occur.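 Rule for the calls: active = mean inhibition across replicates of 60% or more, whatever share of single replicates reaches that level; inconclusive = some that reach 60%, reason not given; inactive = mean inhibition across replicates below 60%.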

This test in a line: MITF transcriptional activity suppression – cell-based, SK-MEL-5, single point, luciferase, primary screen (AID 488899). The settings on record: SK-MEL-5 TRPM1 promoter luciferase, 24 h; at 12.5 µM; stronger effect = higher value.
In general, inhibition refers to the relative decrease from the control value, in per cent. Consider `CCN(C(=O)COC(=O)c1c(NC(C)=O)sc(C)c1C)C1CCS(=O)(=O)C1` (stereo unspecified), for which the inhibition was 11% (inactive).

On to `O=C1C=C(NS(=O)(=O)c2ccccc2)C(=O)c2ccccc21`, for which the inhibition is 65.7% (active).

For the compound `CCOC(=O)C1(Cc2ccccc2C)CCCN(S(C)(=O)=O)C1` (stereo unspecified), the inhibition was 0.048% (inactive).

Take `CCc1nn(-c2cc(Oc3cccc4ccccc34)nc(-c3ccccc3)n2)c(N)c1C#N`: the inhibition was 86.1% (active).

For the compound `CCC(C)Cn1c(O)cc2nn(-c3nc4ccccc4s3)c(=O)c-2c1C` (stereo unspecified), the inhibition is 89% (active).

Regarding `O=C(NC1=CC(=O)c2ccccc2C1=O)c1ccccc1`, the inhibition is 94.4% (active).

Consider `O=C1Nc2cc(C(=O)N3CCC(N4CCCCC4)CC3)ccc2S/C1=C\c1ccccc1`, for which the inhibition is 88.1% (active).

With `COCCN(Cc1cc2cc3c(cc2nc1Cl)OCO3)C(=O)c1cccc(C)c1`, the inhibition was 10% (inactive).

Turning to `CCn1nnc2cc(C(=O)Nc3ccc(C(=O)OC(C)C)cc3)ccc21`, the inhibition was 21.6% (inactive).

With `Cn1c(NC(=O)c2ccccc2)nc2ccccc21`, the inhibition was -26.1% (inactive).

On to `CC(=O)/C(=N\Nc1ccc(Cl)cc1Cl)Sc1cccc2cccnc12`, for which the inhibition is 65.6% (active).

Regarding `CCOc1ccc(CNC(=O)C2CCCN(c3nnc(C)c4c(C)n(-c5ccccc5)nc34)C2)cc1` (stereo unspecified), the inhibition is 48.5% (inactive).

For `CCC1=Nc2cc(C(=O)NCCN3CCCC3)ccc2Sc2ccc(C)cc21`, the inhibition was -15.3% (inactive).

As to `O=C(CCl)N(Cc1cccc([N+](=O)[O-])c1)c1cccc(Cl)c1`, the inhibition was 66.2% (active).

Turning to `CCCC(O)(c1ccccc1)C(c1ccccc1)c1ccccn1` (stereo unspecified), the inhibition was 4.1% (inactive).

On to `COc1ccc(CNC(=O)C[C@H]2C[C@H](C(=O)N3CCOCC3)[C@@]3(CCC4CCCC4)c4[nH]c5ccc(Cl)cc5c4CCN3C2=O)cc1OC`, for which the inhibition was 72.7% (active).

As for `CC(C)OCCCNC(=O)CN1C(=O)/C(=C/c2ccccc2F)Oc2ccccc21`, the inhibition was 8.17% (inactive).

`C#CCOCCOCCOCCNc1nc(N2CCOCC2)nc(N2CCN(C(=O)[C@H](Cc3ccc(O)cc3)n3cc(CCO)nn3)CC2)n1`: the inhibition is 4.74% (inactive).

Consider `Cc1coc2c(O)cc3c(c12)OC1(N2CCCCC2)C(=O)NCCCC31` (stereo unspecified), for which the inhibition was 77.4% (active).

`Cc1csc(NC(=O)CSc2nnc(-c3cccnc3)o2)n1`: the inhibition is -14.8% (inactive).

Consider `Cc1c(NC(=O)Nc2ccccc2Cl)sc(=S)n1C`, for which the inhibition was -9.97% (inactive).

As to `CC(C)OC(=O)c1ccc(NCc2cc(O)ccc2O)cc1Cl`, the inhibition is 5.02% (inactive).

On to `O=C(CCl)Nc1ccc(Sc2ccc(NC(=O)CCl)cc2)cc1`, for which the inhibition is 88.6% (active).

Take `O=C(NNC(=O)C1CCCC1)c1ccc(F)cc1`: the inhibition was 3.41% (inactive).

In the case of `Cc1cc(=O)[nH]c2nnnn12`, the inhibition is -4.79% (inactive).

As for `C=CCc1cccc2cc(C(=O)NC3CCCC3)c(=O)oc12`, the inhibition is -16% (inactive).

For `Nc1ccc2[nH]c(=S)sc2c1`, the inhibition was -7.16% (inactive).

For the compound `O=c1[nH]c(NCCO)nnc1Cc1ccc(Cl)cc1`, the inhibition is 5.61% (inactive).

Turning to `COc1cc(OC)cc(C(=O)NNC(=O)CCOc2ccccc2OC)c1`, the inhibition is -4.37% (inactive).

Regarding `CCN1/C(=C\c2ccc3ccccc3[n+]2CC)Sc2cc(C)ccc21`, the inhibition is 104% (active).

In the case of `COCCSc1nnc(NC(=O)c2cc(OC)c(OC)cc2[N+](=O)[O-])s1`, the inhibition was -2.51% (inactive).

`Cc1ccc(C(C[N+](=O)[O-])c2c(C)cc3ccccn23)cc1` (stereo unspecified): the inhibition is 40.1% (inactive).

Regarding `CC(=O)Oc1ccc2c(c1)C(=O)c1ccccc1C2=O`, the inhibition was -2.87% (inactive).

Take `O=C(Oc1ccc(-c2nc(-c3ccccn3)no2)cc1)c1ccccc1`: the inhibition was 36.6% (inactive).

Consider `CCN(CC)CCNS(=O)(=O)c1ccc(/C=C/C(=O)O)cc1`, for which the inhibition was 14.7% (inactive).

With `CN(C)/C=C(\C#N)C(=O)c1cccnc1Oc1ccc(F)cc1F`, the inhibition is -3.39% (inactive).

Take `COc1ccc(C(=O)NC2CC(C)(C)NC(C)(C)C2)cc1OC`: the inhibition was 1.95% (inactive).

Turning to `Cc1cc(C(=O)N/N=C/c2ccccn2)c2ccccc2n1`, the inhibition is -2.21% (inactive).

In the case of `O=C(N/N=C/c1cccc(OCc2ccccc2)c1)c1ccc(Br)o1`, the inhibition was 4.51% (inactive).

Take `COc1ccc(C(CCNCc2ccccc2F)c2ccc(F)cc2)cc1` (stereo unspecified): the inhibition is -10.4% (inactive).

`COc1cccc2sc3cc(NCC[C@@H]4CCCN4C)ccc3c(=O)c12`: the inhibition was -35.6% (inactive).

On to `Cc1c(C)n(Cc2ccc(Cl)cc2)c2ccc(C(=O)NCCCN3CCOCC3)cc12`, for which the inhibition was 1.78% (inactive).

On to `CCOC(=O)C1=C(c2ccccc2)NC(=S)NC1c1ccc(Cl)cc1` (stereo unspecified), for which the inhibition is -19% (inactive).

`C[C@H](CO)N1C[C@H](C)[C@H](CN(C)CC2CC2)Oc2ccc(NC(=O)CCN3CCOCC3)cc2C1=O`: the inhibition is -4.39% (inactive).

With `Cc1ccccc1-c1n[nH]c(=S)n1/N=C/c1ccc(-c2ccccc2Br)o1`, the inhibition was 10.7% (inactive).

Consider `O=C(O)CN1c2cccc3cccc(c23)S1(=O)=O`, for which the inhibition was 13.3% (inactive).

For `O=C(Nc1ccc(-c2csc(Nc3cccc(C(F)(F)F)c3)n2)cc1)c1cccc(C(F)(F)F)c1`, the inhibition was -14.9% (inactive).

With `O=C(N/N=C\c1ccc(Br)cc1)c1ccc(Cn2cccn2)o1`, the inhibition was -24.2% (inactive).

For `C#CCOCCOCCOCCNc1nc(N2CCN(C(=O)CCCCCCCCCCNC(=O)Cn3cc(CCCCCN)nn3)CC2)nc(N2CCN(C(=O)CCCCCCCCCCNC(=O)[C@H](CO)n3cc(CCCSC)nn3)CC2)n1`, the inhibition is 23.1% (inactive).

For `N#Cc1cc([N+](=O)[O-])ccc1Oc1cccc(/C=N/NC(=O)c2ccc(Cl)cc2)c1`, the inhibition is 4.52% (inactive).

For the compound `Oc1c(CN2CCCC2)cc(COCc2ccccc2)c2cccnc12`, the inhibition was 73.5% (active).

On to `COC(=O)c1ccc(CN2CCC(CO)(Cc3ccc(OC)cc3)CC2)cc1`, for which the inhibition is -13% (inactive).

Take `CC(C(=O)NC1CCCC1)N1CCN(S(=O)(=O)c2ccccc2Cl)CC1` (stereo unspecified): the inhibition was -2.61% (inactive).

Take `CC(Oc1ccc(-c2ccccc2)c(F)c1)c1ccn(S(=O)(=O)c2cccc3ccccc23)n1` (stereo unspecified): the inhibition is -2.2% (inactive).

With `CN(C)CCn1c2c(c(SCC(=O)Nc3ccccc3C(F)(F)F)nc1=O)CCCC2`, the inhibition is 1.54% (inactive).

Take `O=[N+]([O-])c1cc2ccccc2nc1-c1ccccc1`: the inhibition was -2.83% (inactive).

Take `C/C(=N\NC(=O)Cc1ccc(Cl)cc1)c1ccccn1`: the inhibition was 80% (active).

On to `NC(=O)C1(N2CCCCC2)CCN(C(=O)c2ccc(C#Cc3ccccc3)o2)CC1`, for which the inhibition is 10.7% (inactive).

Regarding `CC(C)c1cc(N=O)cc(C(C)C)c1O`, the inhibition was -4.28% (inactive).

Regarding `CC(C)(C)OC(=O)C[C@H]1C/C=C\C[C@@H](CC(=O)N[C@H](CO)Cc2ccccc2)C(=O)NC[C@@H](c2ccccc2)OC1=O`, the inhibition was 4.03% (inactive).

For `O=C(CCCCCCCC(=O)N1CCCCC1)N1CCCCC1`, the inhibition was 0.359% (inactive).

For the compound `COc1cccc(CNCCc2c[nH]c3ccccc23)c1OCc1ccccc1F`, the inhibition was 95.2% (active).

In the case of `O=C(O[C@@H]1[C@H](Cc2ccccc2)NS(=O)(=O)[C@H]2C[C@@H]3C=C[C@]12O3)c1ccccc1Br`, the inhibition was -5.01% (inactive).

Consider `Cc1ccc(-c2cn3cc([N+](=O)[O-])ccc3n2)cc1`, for which the inhibition was 48.1% (inactive).

On to `C[C@@H](NC(=O)c1nc[nH]c1C(=O)N1CCN(C(=O)OC(C)(C)C)CC1)c1ccccc1`, for which the inhibition is -1.66% (inactive).

With `Cc1ccc(C)c(S(=O)(=O)N(C)c2ccc(OC(=O)C3CCN(C(=O)c4ccc(F)cc4)CC3)cc2)c1`, the inhibition was -0.817% (inactive).

Regarding `CC(=NNC(=O)c1ccncc1)c1ccc(Cl)c(Cl)c1`, the inhibition was -7.3% (inactive).

Consider `Cn1cc(S(=O)(=O)N2CCN(c3ccc(F)cc3)CC2)c(=O)n(C)c1=O`, for which the inhibition was 1.94% (inactive).

For `CC(C)OC(=O)CN1CCN(c2ccc(Cl)cc2)CC1`, the inhibition is -22.1% (inactive).

For `CC(C)(C)c1cc(C(=O)N/N=C/c2ccc([N+](=O)[O-])s2)n[nH]1`, the inhibition was 85.1% (active).

For the compound `COc1cc(SC)ccc1C(=O)Nc1nc(C)cs1`, the inhibition is 88.5% (active).

`Cc1cc(-c2n[nH]c(=S)n2/N=C/C(Br)=C/c2ccccc2)n[nH]1`: the inhibition was 71.3% (active).

In the case of `N#CCSc1nc(-c2ccccc2)nc2ccc(F)cc12`, the inhibition is 6.09% (inactive).

For `CN(C)c1ccc(CSc2ccccc2)cc1`, the inhibition is -111% (inactive).

On to `O=C(CN1CCN(S(=O)(=O)c2ccc(Br)cc2)CC1)Nc1ccccc1C(=O)c1ccccc1`, for which the inhibition is -0.0235% (inactive).

For `O=[N+]([O-])c1ccc(C=NN=Cc2ccc([N+](=O)[O-])cc2)cc1`, the inhibition was -1.22% (inactive).

On to `CCN(CC)S(=O)(=O)c1ccc(N2CCOCC2)c(NC(=O)c2ccc(=O)n(C)n2)c1`, for which the inhibition was 2.54% (inactive).

For `COC(=O)C1=C(NC(=O)C(C)(C)C)CCS1`, the inhibition was -3.02% (inactive).

As to `CC(C)c1ccc(Cc2nnc(NCCCO)[nH]c2=O)cc1`, the inhibition was -0.574% (inactive).

Regarding `Oc1c(CN2CCN(c3ccc(F)cc3)CC2)cc(Cl)c2cccnc12`, the inhibition is 70.7% (active).

As to `CCCCOc1ccc(C(=O)NN2CCN(C)CC2)cc1`, the inhibition was -7.2% (inactive).

For the compound `CSc1nnc(NC(=O)c2nc(S(=O)(=O)Cc3ccc(C)cc3)ncc2Cl)s1`, the inhibition is 62.7% (active).

Regarding `CCN(CC)S(=O)(=O)c1ccc(NC(=O)c2cnc(C)cn2)cc1`, the inhibition was 10.2% (inactive).

Consider `CCCOc1ccc(C(=O)CCC(=O)OC(C)C(=O)Nc2ccc(NC(C)=O)cc2)cc1` (stereo unspecified), for which the inhibition was -26% (inactive).

Take `COCCSc1nnc(NC(=O)CCS(=O)(=O)Cc2ccccc2)s1`: the inhibition is -6.5% (inactive).

In the case of `C=CCNc1cnn(-c2ccc(C)cc2)c(=O)c1Cl`, the inhibition was -110% (inactive).

Regarding `Cc1ccc(-c2nn(C(C)(C)C)c3ncnc(N)c23)cc1`, the inhibition is 3.91% (inactive).

Turning to `O=C1/C(=C\c2ccc([N+](=O)[O-])cc2)CS(=O)(=O)C/C1=C/c1ccc([N+](=O)[O-])cc1`, the inhibition is 106% (active).

`c1ccc(-c2ccc(OCCN3CCOCC3)cc2)cc1`: the inhibition is -61.1% (inactive).

For the compound `O=C(Nc1ccncc1)c1ccc(Cl)c([N+](=O)[O-])c1`, the inhibition was -0.779% (inactive).

`Cc1cccc(C=CC(=O)c2ccc(Cl)cc2)c1`: the inhibition is -37.5% (inactive).
